Assay results taken from PubChem BioAssay (Tox21).
Records with an inconclusive call do not appear. Active and inactive are the calls of the source. The call rests on the fitted dose curve.

Each compound was assayed against Beta-2 adrenergic receptor (Homo sapiens) (UniProt P07550) (assay: Adrenergic beta2 receptor (ADRB2) small molecule agonists, cell-based qHTS assay (AID 1963593)). Conditions: CHO-ADRB2 cells, cAMP HTRF, 30 min; series mostly up to 92.4 µM; activation: at the top concentration.
Excerpt: National Center for Advancing Translational Sciences [NCATS]
Division of Preclinical Innovation [DPI]
U.S. Environmental Protection Agency [EPA]
National Institutes of Environmental Health Sciences [NIEHS]
National Toxicology Program [NTP]
U.S. Food and Drug Administration [FDA]
Beta adrenergic receptors (Beta-ARs) belong to the G-protein coupled receptor (GPCR) superfamily, includes three subtypes - beta1, beta2, and beta3. Beta1-AR is the predominant receptor subtype expressed in the heart, and beta2-AR is expressed in the kidney, lung, blood vessel and in the heart, and beta3 is found in the adipocytes. Beta1 and 2 ARs couple to Gs protein and elevate cyclic adenosine mono phosphate (cAMP), which activates protein kinase A and leads to the downstream signaling responsible for the physiological actions. Beta-AR agonists or antagonists are the most prescribed therapeutic agents for heart failure and asthma, and these were one of the first target receptors for the rational drug design. Tox21 10K compound library was screened using the cAMP-Gs dynamic assay (Cisbio Bioassays, Shelton, CT) to identify agonists/antagonists of the Gs-coupled human adrenergic, beta2 receptor (ADRB2) in the CHO-ADRB2 cell line (Codex BioSolutions, Inc. Gaithersburg, MD), which stably over-expresses ADRB2. The principle of cAMP-Gs dynamic assay is based on HTRF technology, which facilitates the fluorescence resonance energy transfer (FRET) between donor Europium cryptate and acceptor d2-labeled cAMP. The cAMP generated within cells competes with the red acceptor, d2-labled cAMP, for binding to the monoclonal anti-cAMP-cryptate (Europium donor). An increase in intracellular cAMP leads to the disruption of FRET signal, and the signal is inversely proportional to the cAMP concentration. Isoproterenol HCl (Sigma-Aldrich, St. Louis, MO) was used as a positive control in the screening.
Tox21 Assay Protocol Summary:
CHO-ADRB2 cells were dispensed at 1,000/well in 4uL assay medium into white/solid 1536-well plates (Greiner Bio-One North America Inc., Monroe, NC) using a Multidrop Combi dispenser (ThermoFisher Scientific, Waltham, MA). The assay plates were incubated at 37C and 5% CO2 for an overnight (18-20hr). Then positive control and test compounds dissolved in DMSO were transferred to the assay plates at 23nL using a Pintool station (Wako, San Diego, CA). Following the compound and positive control transfer, 1uL stimulation mix containing 100uM IBMX and 25uM Ro-20-1724 was added to each well of the assay plates using BioRAPTR Flying Reagent Dispenser (FRD, Beckman Coulter, Brea, CA). The assay plates were incubated at room temperature for 0.5hr. Then 2.5ul each d2-labled cAMP and anti-cAMP-cryptate solutions were added separately to each well of the assay plates using an FRD and the assay plates were incubated at room temperature for 1hr.
On the % scale 0 is the no-effect control and ±100 the full control effect; potency means the concentration at half of the fitted maximal effect.

Sequence of Beta-2 adrenergic receptor (Homo sapiens) (P07550 whole entry, looked up): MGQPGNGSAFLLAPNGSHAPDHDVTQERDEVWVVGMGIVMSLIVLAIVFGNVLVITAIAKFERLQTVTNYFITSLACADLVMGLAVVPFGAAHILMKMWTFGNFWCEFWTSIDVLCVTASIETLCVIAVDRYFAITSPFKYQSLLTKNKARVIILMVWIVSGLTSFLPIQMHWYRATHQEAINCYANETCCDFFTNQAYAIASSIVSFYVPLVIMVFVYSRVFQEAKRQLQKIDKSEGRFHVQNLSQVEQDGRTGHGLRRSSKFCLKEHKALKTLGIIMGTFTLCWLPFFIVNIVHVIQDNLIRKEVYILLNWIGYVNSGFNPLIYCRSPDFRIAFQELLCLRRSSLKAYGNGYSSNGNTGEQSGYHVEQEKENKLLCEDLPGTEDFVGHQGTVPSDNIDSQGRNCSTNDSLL

Row | Compound | activation | Potency
1 | CC(C)(C)C(=O)CCc1ccc(Cl)cc1 | 0.645% (inactive) | –
2 | [Cl][Au]([Cl])[Cl] | 18.5% (inactive) | –
3 | N[C@@H](CCC(=O)N[C@@H](CS)C(=O)NCC(=O)O)C(=O)O | 20.3% [at 19 µM] (inactive) | –
4 | C=CCOC(=O)CCC1CCCCC1 | 4.89% (inactive) | –
5 | COc1ccc(-c2nc3ccc(C4=NNC(=O)CC4C)cc3[nH]2)cc1 (stereo not given) | -12.8% [at 42.5 µM] (inactive) | –
6 | CC1=C(O)C(=O)CO1 | -27.8% (inactive) | –
7 | C=CCCC(=O)O | 1.36% (inactive) | –
8 | Nc1ccn([C@H]2CS[C@@H](CO)O2)c(=O)n1 | -20.5% (inactive) | –
9 | COc1nc(C)nc(Cl)c1NC1=NCCN1 | 18.5% [at 42.5 µM] (inactive) | –
10 | CC[C@H](C)COC(=O)/C=C/c1ccc(N=Cc2ccc(OC)cc2)cc1 | -34% (inactive) | –
11 | CC(=O)OCCC(C)CC(C)(C)C (stereo not given) | -17.6% (inactive) | –
12 | CN(C)CCOC(c1ccccc1)c1ccc(Br)cc1 (stereo not given) | -11.2% [at 42.5 µM] (inactive) | –
13 | CCC(C)O (stereo not given) | -6.27% (inactive) | –
14 | CC(C)C=O | 2.05% (inactive) | –
15 | c1cc[c]([Bi]([c]2ccccc2)[c]2ccccc2)cc1 | – | 1720 nM (active)
16 | N[C@@H](CCC(=O)O)C(=O)O | 6.55% (inactive) | –
17 | Cc1c(F)c(N2CCNC(C)C2)cc2c1c(=O)c(C(=O)O)cn2C1CC1 (stereo not given) | 3.99% [at 42.5 µM] (inactive) | –
18 | Nc1nc(F)nc2c1ncn2[C@@H]1O[C@H](CO)[C@@H](O)[C@@H]1O | -13.6% [at 42.5 µM] (inactive) | –
19 | CC(C)C(O)(c1ccc(OC(F)(F)F)cc1)c1cncnc1 (stereo not given) | 6.21% (inactive) | –
20 | CCCNC(C)C(=O)Nc1c(C)csc1C(=O)OC (stereo not given) | -3.22% [at 42.5 µM] (inactive) | –

Row | Compound | activation | Potency
21 | CCCCCCCCCCCCOC(C)=O | 1.44% (inactive) | –
22 | COC(=O)C1=C(C)NC(C)=C(C(=O)O[C@@H]2CCCN(Cc3ccccc3)C2)[C@@H]1c1cccc([N+](=O)[O-])c1 | -0.562% [at 42.5 µM] (inactive) | –
23 | CC(C)COC(=O)/C=C/c1ccccc1 | 13.9% (inactive) | –
24 | Cc1ccc(N)cc1S(=O)(=O)O | -18.4% (inactive) | –
25 | Nc1cc(Cl)c([N+](=O)[O-])cc1O | -46% (inactive) | –
26 | O=S(=O)(O)c1cc(I)c(O)c2ncccc12 | -19.7% [at 42.5 µM] (inactive) | –
27 | CC(O)CN (stereo not given) | -0.702% (inactive) | –
28 | Cc1ccccc1N=C(N)N=C(N)N | -5.92% (inactive) | –
29 | C=Cc1ccc(OC(C)=O)cc1 | 13.7% (inactive) | –
30 | CCCCCCOC(=O)NC(=N)c1ccc(NCc2nc3cc(C(=O)N(CCC(=O)OCC)c4ccccn4)ccc3n2C)cc1 | 1.52% [at 42.5 µM] (inactive) | –
31 | O=C(O)C(=O)Cc1ccccc1 | 5.66% (inactive) | –
32 | CC(C)(C)c1ccc(C(O)CCCN2CCC(C(O)(c3ccccc3)c3ccccc3)CC2)cc1 (stereo not given) | 21.6% [at 42.5 µM] (inactive) | –
33 | O=C(CS)OCCOC(=O)CS | 0.789% (inactive) | –
34 | CCCCOc1ccc(CC(=O)NO)cc1 | 31.1% [at 42.5 µM] (inactive) | –
35 | CN(C)[C@@H]1C(=O)C(C(N)=O)=C(O)[C@@]2(O)C(=O)C3=C(O)c4c(O)cccc4C[C@H]3C[C@@H]12 | -23.1% [at 42.5 µM] (inactive) | –
36 | CCOB(OCC)OCC | 7.67% (inactive) | –
37 | C=C(C)C(=O)OCc1ccccc1 | 1.84% (inactive) | –
38 | CCC1=C[C@@H]2CN(C1)Cc1c([nH]c3ccccc13)[C@@](C(=O)OC)(c1cc3c(cc1OC)N(C)[C@H]1[C@@](O)(C(=O)OC)[C@H](OC(C)=O)[C@]4(CC)C=CCN5CC[C@]31[C@@H]54)C2 | -0.346% [at 42.5 µM] (inactive) | –
39 | CC1(C)SC(C)(C)SC(C)(C)S1 | 1.41% (inactive) | –
40 | COCCc1ccc(OCC2CO2)cc1 (stereo not given) | 0.26% [at 42.5 µM] (inactive) | –
